Results published in PubChem BioAssay (Tox21).
Unmarked numbers belong to inactive results. Results filed as inconclusive are left out. Entries that show only a call come without a potency. Activity calls are given as the source filed them. Unless noted, calls follow the shape of the dose curve; as a rule, active = well fitted curve in the direction sought with a large enough effect in the repeat runs; inconclusive = weak or mixed curves; inactive = no such curve, though single readings can be large; an effect the other way counts as inactive or inconclusive.

Experiments:
[1] = qHTS assay to identify small molecule antagonists of the androgen receptor (AR) signaling pathway using the MDA cell line in the presence of 0.5 nM R1881 - cell viability counter screen (AID 1259242); also: nearly all actives have a fitted effect of over 45% in size; also: potency is read from the fitted curve at half-maximal effect
Procedure, shortened: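 MDA-kb2 cells (human breast carcinoma, stably carrying MMTV-luciferase reporter) were exposed to compounds with 0.5 nM R1881 (final) for 16 hr at 37C, 0% CO2; viability then read as live-cell protease fluorescence (CellTiter-Fluor, 30 min) in the same wells.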

[2] = biological target: Androgen receptor (Homo sapiens) (UniProt P10275); assay: qHTS assay to identify small molecule antagonists of the androgen receptor (AR) signaling pathway using the MDA cell line in the presence of 0.5 nM R1881 (AID 1259243); also: nearly all actives have a fitted effect of over 50% in size; also: potency is read from the fitted curve at half-maximal effect
Sequence of Androgen receptor (Homo sapiens) (P10275 whole entry, looked up): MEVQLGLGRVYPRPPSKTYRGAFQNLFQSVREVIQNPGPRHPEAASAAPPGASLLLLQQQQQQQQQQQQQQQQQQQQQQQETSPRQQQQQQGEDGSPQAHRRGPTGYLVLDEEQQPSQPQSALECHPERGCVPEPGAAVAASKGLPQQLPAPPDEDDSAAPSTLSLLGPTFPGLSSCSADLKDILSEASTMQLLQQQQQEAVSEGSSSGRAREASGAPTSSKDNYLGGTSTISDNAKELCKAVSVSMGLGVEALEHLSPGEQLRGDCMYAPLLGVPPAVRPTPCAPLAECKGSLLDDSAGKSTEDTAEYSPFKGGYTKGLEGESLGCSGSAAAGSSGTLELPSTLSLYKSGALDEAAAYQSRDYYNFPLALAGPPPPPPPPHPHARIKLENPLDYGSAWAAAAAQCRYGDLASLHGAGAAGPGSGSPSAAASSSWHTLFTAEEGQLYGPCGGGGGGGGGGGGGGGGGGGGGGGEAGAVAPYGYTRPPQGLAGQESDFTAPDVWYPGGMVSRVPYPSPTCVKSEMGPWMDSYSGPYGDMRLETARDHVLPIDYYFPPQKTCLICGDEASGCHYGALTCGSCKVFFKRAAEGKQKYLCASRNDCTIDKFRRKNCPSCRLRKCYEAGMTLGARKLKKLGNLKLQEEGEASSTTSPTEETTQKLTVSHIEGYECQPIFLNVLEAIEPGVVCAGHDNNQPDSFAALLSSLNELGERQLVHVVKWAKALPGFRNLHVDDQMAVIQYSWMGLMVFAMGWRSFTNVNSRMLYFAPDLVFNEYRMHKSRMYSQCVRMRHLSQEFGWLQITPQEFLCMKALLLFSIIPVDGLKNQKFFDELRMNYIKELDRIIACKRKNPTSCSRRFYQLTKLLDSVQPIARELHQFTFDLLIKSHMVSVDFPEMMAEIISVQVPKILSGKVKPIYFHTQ
Procedure, shortened: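 MDA-kb2 human breast carcinoma cells carrying an MMTV-luciferase reporter (AR- and GR-responsive) were plated, rested 5 hr at 37C, dosed with compounds, then stimulated with 0.5 nM R1881 (final) for 16 hr; luminescence was read after ONE-Glo.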

[3] = biological target: Estrogen receptor (Homo sapiens) (UniProt P03372); assay: qHTS assay to identify small molecule antagonists of the estrogen receptor alpha (ER-alpha) signaling pathway using the BG1 cell line in the presence of 0.1 nM 17-beta-estradiol (AID 1259244); also: nearly all actives have a fitted effect of over 50% in size; also: potency is read from the fitted curve at half-maximal effect
Sequence of Estrogen receptor (Homo sapiens) (P03372 whole entry, looked up): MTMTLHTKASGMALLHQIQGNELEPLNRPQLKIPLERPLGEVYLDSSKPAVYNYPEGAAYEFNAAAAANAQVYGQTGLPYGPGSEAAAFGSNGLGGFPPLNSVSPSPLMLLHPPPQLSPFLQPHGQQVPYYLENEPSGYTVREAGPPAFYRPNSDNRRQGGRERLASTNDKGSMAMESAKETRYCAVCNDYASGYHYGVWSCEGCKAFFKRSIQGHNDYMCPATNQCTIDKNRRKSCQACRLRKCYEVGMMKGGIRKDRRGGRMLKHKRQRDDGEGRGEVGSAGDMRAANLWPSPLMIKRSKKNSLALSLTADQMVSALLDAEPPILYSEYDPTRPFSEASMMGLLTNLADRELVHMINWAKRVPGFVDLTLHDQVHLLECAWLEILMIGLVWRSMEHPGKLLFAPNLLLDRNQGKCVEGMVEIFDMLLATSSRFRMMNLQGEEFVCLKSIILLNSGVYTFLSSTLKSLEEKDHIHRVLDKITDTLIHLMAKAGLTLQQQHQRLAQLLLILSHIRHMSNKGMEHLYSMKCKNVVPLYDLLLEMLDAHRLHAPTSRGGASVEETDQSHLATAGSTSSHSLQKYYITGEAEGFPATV
Procedure, shortened: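 VM7Luc4E2 cells (endogenous full-length ER-alpha, stable 4xERE-luciferase) were grown 5 days in phenol red-free medium with charcoal-stripped FBS, then exposed 22 h at 37C to compounds plus 0.1 nM (final) 17beta-estradiol; ONE-Glo luminescence read-out.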

[4] = qHTS assay to identify small molecule HDAC inhibitors (AID 1259364); also: nearly all actives have a fitted effect of over 45% in size; also: potency is read from the fitted curve at half-maximal effect; as to activity change, negative = inhibition: top concentration of the series differs between compounds
Procedure, shortened: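 Wild-type HCT-116 cells were plated overnight, exposed to compounds for 2 h at 37 °C, then given HDAC-Glo class I/II luminogenic reagent for 30 min at room temperature before luminescence was read.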

[5] = qHTS assay to identify small molecule HDAC inhibitors - cell viability counter screen (AID 1259365); also: series mostly up to about 92 µM; nearly all actives have a fitted effect of over 50% in size
Procedure, shortened: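 Wild-type HCT-116 cells, 1,500/well, cultured overnight, then compound-treated 2 h at 37 C. Viability measured as ATP luminescence with CellTiter-Glo after 30 min at room temperature.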

[6] = qHTS assay to identify small molecule agonists of the sonic hedgehog signaling (Shh) pathway - cell viability counter screen (AID 1259366); also: nearly all actives have a fitted effect of over 50% in size; also: potency is read from the fitted curve at half-maximal effect
Procedure, shortened: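 NIH/3T3-derived Gli1-Luc reporter cells, 2,000 per well, received compound after 4 h and were treated about 23 h at 37C. Viability measured in the same wells by CellTiter-Fluor fluorescence after 1 h.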

[7] = qHTS assay to identify small molecule antagonists of the sonic hedgehog signaling (Shh) pathway - cell viability counter screen (AID 1259367); also: nearly all actives have a fitted effect of over 55% in size; also: potency is read from the fitted curve at half-maximal effect
Procedure, shortened: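 Using CellTiter-Fluor, viability of Gli1-Luc reporter 3T3 cells is read by fluorescence in the wells used for the Shh luciferase assay. Treatment lasts 23 hr with conditioned medium, then reagent 1 hr at 37C.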

[8] = qHTS assay to identify small molecule agonists of the sonic hedgehog signaling (Shh) pathway (AID 1259368; calls by dose curve; also: series mostly up to about 92 µM; nearly all actives have a fitted effect of over 15% in size)
Procedure, shortened: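 NIH/3T3-derived 3T3Gli1-Luc cells carrying a stably integrated Gli1 response element–firefly luciferase reporter were plated, left 4 hr at 37 C, then given compounds in DMSO for 24 hr. Luminescence was read 30 min after adding luciferase reagent.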

[9] = qHTS assay to identify small molecule antagonists of the sonic hedgehog signaling (Shh) pathway (AID 1259369; calls by dose curve; also: nearly all actives have a fitted effect of over 45% in size; also: potency is read from the fitted curve at half-maximal effect)
Procedure, shortened: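 NIH/3T3-derived 3T3Gli1-Luc cells with stably integrated Gli1-Luc reporter were preincubated 4hr at 37 C, then given compounds in DMSO plus Shh conditioned medium and incubated 24hr. Firefly luciferase luminescence read after 30min reagent at room temperature.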

[10] = qHTS assay to identify small molecule phospholipidosis (PLD) inducers (AID 1259344; active = well fitted curve in the direction sought with a large enough effect; an effect the other way counts as inactive or inconclusive)
Procedure, shortened: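 Fluorescent phospholipid staining (LipidTOX Red) measured by automated microscopy in fixed HepG2 cells after 24 h treatment; nuclei counterstained with Hoechst 33342; amiodarone as reference inducer.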

In the case of `Nc1ccccc1C(=O)Oc1ccc2ccccc2c1`, the Potency [1] is reported as “inactive”, the Potency [2] is reported as “inactive” and the Potency [3] is reported as “inactive”. For the same compound, the Potency [4] was 8.63 µM (active), the Potency [5] was “inactive” and the Potency [6] was “inactive”. For the same compound, the Potency [7] was “inactive”.

For `ClC1=C(Cl)[C@]2(Cl)[C@@H]3[C@@H](Cl)[C@H](Cl)C[C@@H]3[C@@]1(Cl)C2(Cl)Cl`, the Potency [1] was “inactive”, the Potency [2] was “inactive” and the Potency [3] was “inactive”. The Potency [4] was “inactive”, the Potency [5] was “inactive” and the Potency [7] was “inactive”. The Potency [8] was “inactive” and the Potency [9] was “inactive”.

In the case of `NC(=O)CCl`, the Potency [1] is reported as “inactive”, the Potency [2] is reported as “inactive” and the Potency [3] is reported as “inactive”. For the same compound, the Potency [4] was “inactive”, the Potency [5] was “inactive” and the Potency [7] was “inactive”. For the same compound, the Potency [8] was “inactive”.

For `CC1(C)CN=C(NN=C(/C=C/c2ccc(C(F)(F)F)cc2)/C=C/c2ccc(C(F)(F)F)cc2)NC1`, the Potency [1] was 24.3 µM (active), the Potency [2] was 17.2 µM (active) and the Potency [3] was 48.6 µM (active). For the same compound, the Potency [4] was “inactive”, the Potency [5] was “inactive” and the Potency [6] was 19.3 µM (active). For the same compound, the Potency [7] was 17.2 µM (active), the Potency [8] was “inactive” and the Potency [9] was 6.86 µM (active).

With `BrCC(Br)c1ccccc1` (configuration not stated) the Potency [1] was “inactive”, the Potency [2] was “inactive” and the Potency [3] was “inactive”. For the same compound, the Potency [4] was “inactive”, the Potency [5] was “inactive” and the Potency [6] was “inactive”. For the same compound, the Potency [7] was “inactive” and the Potency [8] was “inactive”.

In the case of `CCc1ccccc1C`, the Potency [1] is reported as “inactive”, the Potency [2] is reported as “inactive” and the Potency [3] is reported as “inactive”. The Potency [4] was “inactive”, the Potency [5] was “inactive” and the Potency [6] was “inactive”. The Potency [7] was “inactive”, the Potency [8] was “inactive” and the Potency [9] was “inactive”.

In the case of `C=COCCCl`, the Potency [1] is reported as “inactive”, the Potency [2] is reported as “inactive” and the Potency [3] is reported as “inactive”. For the same compound, the Potency [4] was “inactive”, the Potency [5] was “inactive” and the Potency [6] was “inactive”. For the same compound, the Potency [7] was “inactive”, the Potency [8] was “inactive” and the Potency [9] was “inactive”.

With `COP(=O)(CCC(=O)NCO)OC` the Potency [1] was “inactive”, the Potency [2] was “inactive” and the Potency [3] was “inactive”. For the same compound, the Potency [4] was “inactive”, the Potency [5] was “inactive” and the Potency [6] was “inactive”. The Potency [8] was “inactive” and the Potency [9] was “inactive”.

In the case of `COS(=O)(=O)c1ccc(C)cc1`, the Potency [1] is reported as “inactive”, the Potency [2] is reported as “inactive” and the Potency [3] is reported as “inactive”. For the same compound, the Potency [4] was “inactive”, the Potency [5] was “inactive” and the Potency [6] was “inactive”. For the same compound, the Potency [7] was “inactive” and the Potency [8] was “inactive”.

In the case of `CNC(C)Cc1ccc2c(c1)OCO2` (configuration not stated), the Potency [1] is reported as “inactive”, the Potency [2] is reported as “inactive” and the Potency [3] is reported as “inactive”. For the same compound, the Potency [10] was “inactive”, the Potency [4] was “inactive” and the Potency [5] was “inactive”. The Potency [8] was “inactive” and the Potency [9] was 18.9 µM (active).

In the case of `N#CCCO`, the Potency [1] is reported as “inactive”, the Potency [2] is reported as “inactive” and the Potency [3] is reported as “inactive”. For the same compound, the Potency [4] was “inactive”, the Potency [5] was “inactive” and the Potency [7] was “inactive”. The Potency [8] was “inactive” and the Potency [9] was “inactive”.

With `O=[N+]([O-])c1cc(Cl)ccc1Cl` the Potency [1] was “inactive”, the Potency [2] was “inactive” and the Potency [3] was “inactive”. For the same compound, the Potency [4] was “inactive”, the Potency [5] was “inactive” and the Potency [6] was “inactive”. For the same compound, the Potency [7] was “inactive”, the Potency [8] was “inactive” and the Potency [9] was “inactive”.

For `N#Cc1ccc(O)cc1`, the Potency [1] was “inactive”, the Potency [2] was “inactive” and the Potency [3] was “inactive”. The Potency [4] was “inactive”, the Potency [5] was “inactive” and the Potency [6] was “inactive”. For the same compound, the Potency [8] was “inactive”.

For `Cc1ccc(C(=O)Cl)cc1`, the Potency [1] was “inactive”, the Potency [2] was “inactive” and the Potency [3] was “inactive”. For the same compound, the Potency [4] was “inactive”, the Potency [5] was “inactive” and the Potency [6] was “inactive”. For the same compound, the Potency [7] was “inactive” and the Potency [9] was “inactive”.

In the case of `N#Cc1ccccc1N`, the Potency [1] is reported as “inactive”, the Potency [2] is reported as “inactive” and the Potency [3] is reported as “inactive”. For the same compound, the Potency [4] was “inactive”, the Potency [5] was “inactive” and the Potency [6] was “inactive”. The Potency [7] was “inactive”, the Potency [8] was “inactive” and the Potency [9] was “inactive”.

For `CC1(C)CC/C(=C/c2ccc(Cl)cc2)C1(O)Cn1cncn1` (configuration not stated), the Potency [1] was “inactive”, the Potency [2] was 1.21 µM (active) and the Potency [3] was 68.2 µM (active). The Potency [10] was “inactive”, the Potency [4] was “inactive” and the Potency [5] was “inactive”. For the same compound, the Potency [6] was 17.1 µM (active) and the Potency [8] was “inactive”.

For `CCOC(=O)CC(=O)CCl`, the Potency [1] was “inactive”, the Potency [2] was 30.6 µM (active) and the Potency [3] was “inactive”. The Potency [4] was “inactive”, the Potency [5] was “inactive” and the Potency [6] was “inactive”. For the same compound, the Potency [7] was “inactive”, the Potency [8] was “inactive” and the Potency [9] was “inactive”.

For `CCCCCCCCCCCCCCCCCCn1cc[n+](C)c1`, the Potency [1] was 34.2 µM (active), the Potency [2] was 3.83 µM (active) and the Potency [3] was 15.3 µM (active). The Potency [4] was “inactive”, the Potency [5] was “inactive” and the Potency [6] was 30.5 µM (active). The Potency [8] was “inactive” and the Potency [9] was 0.0542 µM (active).

With `ClC1=C(Cl)[C@]2(Cl)[C@@H]3[C@@H](Cl)[C@@H](Cl)C[C@@H]3[C@@]1(Cl)C2(Cl)Cl` the Potency [1] was “inactive”, the Potency [2] was “inactive” and the Potency [3] was “inactive”. The Potency [4] was “inactive”, the Potency [5] was “inactive” and the Potency [7] was “inactive”. For the same compound, the Potency [8] was “inactive” and the Potency [9] was “inactive”.

In the case of `[Cl][Sn]([c]1ccccc1)([c]1ccccc1)[c]1ccccc1`, the Potency [1] is reported as 1.64 µM (active), the Potency [2] is reported as 0.82 µM (active) and the activity change, negative = inhibition [3] is reported as -95.6% [at 19 µM]. For the same compound, the activity change, negative = inhibition [4] was -5.43% [at 19 µM], the activity change, negative = cytotoxicity [5] was 26.2% [at 19 µM] and the Potency [6] was 0.231 µM (active). The Potency [7] was 0.366 µM (active) and the Potency [9] was 0.206 µM (active).

For `C[C@@H]1O[C@@H](O[C@H]2C[C@@H](O)[C@]3(CO)[C@H]4[C@H](O)C[C@]5(C)[C@@H](C6=CC(=O)OC6)CC[C@]5(O)[C@@H]4CC[C@]3(O)C2)[C@H](O)[C@H](O)[C@H]1O`, the Potency [1] was “inactive”, the Potency [2] was “inactive” and the Potency [3] was “inactive”. For the same compound, the Potency [10] was “inactive”, the Potency [4] was “inactive” and the Potency [5] was “inactive”. For the same compound, the Potency [6] was “inactive”, the Potency [7] was “inactive” and the Potency [8] was “inactive”. The Potency [9] was “inactive”.

For `CCOC(=O)C1(c2ccccc2)CCN(CCC(C#N)(c2ccccc2)c2ccccc2)CC1`, the Potency [1] was “inactive”, the Potency [2] was 29.8 µM (active) and the Potency [3] was “inactive”. The Potency [10] was “inactive”, the Potency [4] was “inactive” and the Potency [5] was “inactive”. The Potency [6] was “inactive”, the Potency [7] was “inactive” and the Potency [8] was “inactive”.
